{
  "source": "PubChem BioAssay (NCATS)",
  "note": "Records with an inconclusive call do not appear. Calls of active or inactive are those of the source. Calls come from the whole dose curve; as a rule, active = well fitted inhibition curve with a large enough effect; inconclusive = small, poorly fitted or top-dose-only effect; inactive = no such curve, though single readings can be large or run the other way. Potency is the fitted concentration of half-maximal effect.",
  "data": [
    {"experiment": "BET inhibitor-based combinations targeting novel dependencies in MECOM-rearranged (r) AML: MV-4-11 cell line (AID 2202233); note: nearly all actives have a fitted effect of over 45% in size", "details": "MV-4-11 AML viability, CellTiter-Glo luminescence, 48 h; series mostly up to 46 µM", "method_in_brief": "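Luminescent ATP readout (CellTiter-Glo, 15 min at room temperature) after 48 hr drug exposure gave viability. Dose-response curves, normalized to DMSO and empty-well controls, were summarized as area under the curve and its mean-centred Z-score.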", "values": [
      {"compound": "CCOC(=O)[C@@H](N)Cc1ccc(-c2cc(O[C@H](c3ccc(Cl)cc3-n3ccc(C)n3)C(F)(F)F)nc(N)n2)cc1", "Potency": "9.34 µM (active)"},
      {"compound": "O=C(Nc1cn[nH]c1-c1nc2ccc(CN3CCOCC3)cc2[nH]1)NC1CC1", "Potency": "0.0263 µM (active)"},
      {"compound": "CCCC1(CCC)CCC2(CCN(CCCN(CC)CC)C2)CC1", "Potency": "6.61 µM (active)"},
      {"compound": "COCCOC(=O)C1=C(C)NC2=C(C(=O)CC(c3ccccc3OC)C2)C1c1cccc(O)c1", "note": "(stereo not drawn)", "Potency": "5.25 µM (active)"},
      {"compound": "O=C(N[C@H]1CCC[C@H](CO)C1)C1CCN(c2nc3cc(Cl)c(-c4ccc(Cl)cc4)cc3o2)CC1", "Potency": "23.5 µM (active)"},
      {"compound": "N#Cc1ccc(COC[C@H]2O[C@@H](n3c(NCc4ccc(Cl)c(Cl)c4)nc4c(N)ncnc43)[C@H](O)[C@@H]2O)cc1", "Potency": "14.8 µM (active)"},
      {"compound": "c1ccc(Cn2c(-c3ccc(OCC(C4CCNCC4)n4c(-c5ccccc5)nc5ccccc54)cc3)nc3ccccc32)cc1", "note": "(stereo not drawn)", "Potency": "8.33 µM (active)"},
      {"compound": "Cn1ncc(Cl)c1-c1cc(C(=O)NC(CN)Cc2ccc(F)c(F)c2)oc1Cl", "note": "(stereo not drawn)", "Potency": "11.8 µM (active)"},
      {"compound": "CON(C)C(=O)N1N=C(c2cc(F)ccc2F)S[C@@]1(CCCN)c1ccccc1", "Potency": "0.0118 µM (active)"},
      {"compound": "Cc1cnc(Nc2ccc(CN3CCOCC3)cc2)nc1Nc1cccc(S(=O)(=O)NC(C)(C)C)c1", "Potency": "0.417 µM (active)"},
      {"compound": "OCCNC1CCCc2c1[nH]c1ccc(-c3ccccc3)cc21", "note": "(stereo not drawn)", "Potency": "11.8 µM (active)"},
      {"compound": "CCC(=O)NS(=O)(=O)c1ccc(-c2c(-c3ccccc3)noc2C)cc1", "Potency": "inactive"},
      {"compound": "CNCc1ccc(C)c(NC(=O)c2ccc(Nc3nc(-c4ccccc4)c4ccccc4n3)cc2)c1", "Potency": "13.2 µM (active)"}
    ]}
  ]
}
